# High-throughput results (PubChem)
# Most compounds without a hit are left out; they make up all but 1.1% or so of the library.
# IP6K1 inhibitor = blocks human inositol hexakisphosphate kinase 1; activity change, % (series mostly up to about 58 µM); hit rate 0.81% among 140,000; IP6K1 kinase, ADP-Glo luminescence, 2 h; stronger effect = lower value; Q92551; AID 1645851; in the data active means activity change below about -25%
# Target sequence (Q92551 whole entry, looked up): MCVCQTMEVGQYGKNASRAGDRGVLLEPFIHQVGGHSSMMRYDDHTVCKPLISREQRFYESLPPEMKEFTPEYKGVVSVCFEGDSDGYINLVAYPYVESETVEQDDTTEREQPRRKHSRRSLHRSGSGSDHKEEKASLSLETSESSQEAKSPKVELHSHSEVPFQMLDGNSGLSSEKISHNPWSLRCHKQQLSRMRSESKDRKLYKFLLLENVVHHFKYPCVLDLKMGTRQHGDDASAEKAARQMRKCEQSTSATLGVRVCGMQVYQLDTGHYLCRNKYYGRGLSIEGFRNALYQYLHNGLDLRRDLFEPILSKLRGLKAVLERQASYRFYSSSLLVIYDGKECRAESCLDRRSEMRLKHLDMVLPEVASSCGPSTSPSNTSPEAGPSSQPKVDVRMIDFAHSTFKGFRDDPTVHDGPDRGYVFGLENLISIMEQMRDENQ
#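 ADP-Glo luminescence measures ADP made by human IP6K1 during a 2 h RT reaction with ATP/IP6 (mix at 1.3 mM/130 uM); top library doses 57.5 and 19.1 uM final.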
# GPT2 inh = GPT2 alanine aminotransferase inhibition. Q8TD30. Recombinant GPT2, coupled pyruvate oxidase/HRP Amplex Red fluorescence. Potency, µM (titrated, usually from 57.7 µM), inactives show at the top dose activity change, negative = inhibition, hits mostly inhibitors. hit rate 0.25% among 100,000. AID 1671188; further: potency means the concentration at half of the fitted maximal effect; nearly all actives have a fitted effect of over 60% in size
#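 Fluorescence read-out: pyruvate from GPT2 turnover coupled to pyruvate oxidase, HRP and Amplex Red (0.2mM ThPP, 0.2U/mL PO and HRP, 50uM Amplex final). Substrates 250uM a-KG, 2mM L-alanine; enzyme 10ng/uL; 30 min RT.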
# SNCA expr inh = reduces expression of the alpha-synuclein gene | HEK-293 SNCA-luciferase knock-in, luminescence, 24 h | Potency, µM (doses to about 57.2 µM), without a hit: at the top dose activity change, negative = inhibition, hits mostly inhibitors | hit rate 0.17% among 140,000;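 further: potency means the concentration at half of the fitted maximal effect; plate controls were DMSO cells for no effect and cell-free wells for full effect; nearly all actives have a fitted effect of over 45% in size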
# SNCA viab count = cell viability loss counter-screen; Potency, µM (series often up to 57.1 µM), inactives show top-dose activity change, negative = cytotoxicity, hits mostly cytotoxic; hit rate 0.12% among 150,000; HEK-293-SNCA-luc viability, GF-AFC fluorescence, 24 h; AID 1671193;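 further: potency means the concentration at half of the fitted maximal effect; 0% = DMSO-treated cells and -100% = medium-only wells without cells; nearly all actives have a fitted effect of over 30% in size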
#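 Cytotoxicity counterscreen: after 24 h compound treatment of genome-edited SNCA-luciferase HEK-293 cells, live-cell protease substrate GF-AFC read by fluorescence after 30 min; activity scaled between DMSO (0%) and medium-only (-100%), curves Hill-fitted.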
# An asterisk follows results filed as active; i = inactive; ? = inconclusive; . = no result shown; ! = a repeat was not active; [ ] = dose if it differs, or a comment. Unless noted, the call rests on the fitted dose curve; in most records, active means well fitted curve in the direction sought with a large enough effect; inconclusive means small, poorly fitted or top-dose-only effect, or another doubt; inactive means no such curve, though single readings can be large; an effect the other way counts as inactive or inconclusive. Unless noted, on the % scale 0 is the no-effect control and ±100 the full control effect.
SMILES,IP6K1 inhibitor,GPT2 inh,SNCA expr inh,SNCA viab count
CC(C)(C)C(=O)Nc1ccc(-c2nc3ccccc3s2)cc1,-5.6,.,1.41µM*,-8.9%
C[n+]1cc2c3c(ccc2c2ccc4cc5c(cc4c21)OCO5)OCO3,-19.0,-32.2%,?,12.6µM*!
c1ccc(OCC2CN(Cc3ccc4[nH]ccc4c3)CC23CN(c2ccccc2)C3)cc1 (stereo unspecified),-0.6,-33.4%[88.5 µM],20µM*,?
CNc1nc2c(s1)C(c1ccc(F)c(F)c1)CC(=O)N2 (stereo unspecified),-37.0*,?,16.5%,10.0%
O=C(CNC(=O)c1ccc(-c2cnc3ccccc3c2)cc1)NCCCc1ccccc1,11.7,i,29.7%,2.2%
CCCNc1cc(N2CCC(CCC(=O)NCc3ccccc3Cl)CC2)ncn1,21.9,-8.6%,2.82µM*,-7.3%
O=C(Cc1c[nH]c2ncc(-c3ccc(Oc4ccccc4)cc3)cc12)N1CCOCC1,-7.1,-3.3%[88.5 µM],25.1µM*,?
O=C(NCc1ccccc1Cl)C1CCN(C(=O)c2ccc(-c3cncnc3)cc2)CC1,10.0,.,.,.
C[C@@H](CN(C)C)CN1c2ccccc2Sc2ccccc21,1.1,i,-22.0%[25.6 µM],24.2%[23.9 µM]
Oc1cc(O)c2c(c1)O[C@H](c1ccc(O)c(O)c1)[C@H](O)C2,2.3,28.2µM*,2.4%[25.6 µM],-28.9%[23.9 µM]
CCNc1cc(N2CCC(CCC(=O)O)CC2)ncn1,0.1,i,1.26µM*,10.6%
CSc1ccc(-c2cccc(C(=O)NCCNC(=O)Nc3ccc(Cl)cc3)c2)cc1,18.2,i,-7.3%,12.1%[12.5 µM]
COCCN1CCN(Cc2ccc(-c3n[nH]c4c3C(=O)c3c(NC(=O)NN5CCOCC5)cccc3-4)cc2)CC1,0.7,-10.5%,.,0.15µM*
CC(C(=O)NCc1ccccc1)N1Cc2ccccc2C1=O (stereo unspecified),2.7,.,0.1%,3.3%
Cc1cc(C)cc(NC(=O)c2cc(-c3ccc[nH]3)n[nH]2)c1,21.9,3.3%,189.4%,-13.3%
O=C(NCCc1c[nH]c2ccccc12)Nc1ccccc1C(F)(F)F,-14.7,.,-13.4%,-14.3%
CC(C)=CCCC1(C)/C=C/C(OC(=O)C=C(C)C)C(C)(O)/C=C/C(=O)/C(CO)=C\C1 (stereo unspecified),1.6,-9.8%[27.3 µM],.,13µM*
NCCCNc1ccc(Nc2nccc(Nc3cc(C4CC4)[nH]n3)n2)cc1,-7.6,?,.,?
Cc1cccc(-n2nnnc2S(C)(=O)=O)c1,2.6,.,?,22.4µM*
CN(C)CCn1nnnc1SCC1=C(C(=O)O)N2C(=O)[C@@H](NC(=O)Cc3csc(N)n3)[C@H]2SC1,-7.9,17.8µM*,-24.5%[25.6 µM],-20.1%[23.9 µM]
C1CC(COCCc2noc(C3CNC3)n2)CCO1,-0.1,-9.4%,?,4.47µM*
COc1ccc(N(Cc2ccccc2)C(=O)c2nc(S(C)(=O)=O)ncc2Cl)cc1,-25.8*,.,?,6.31µM*
C=C1C(=O)O[C@@H]2/C=C(\C)C(=O)/C=C/[C@](C)(O)C[C@@H](OC(=O)C(C)C)[C@@H]12,-1.1,0.9%[27.3 µM],.,9.27µM*
COc1cccc(-c2ccc(CN3CCCC(N[S+](=O)([O-])c4cccs4)C3)cc2)c1 (stereo unspecified),-6.9,-10.6%,-13.8%,-14.5%
CC1CCCN(C(=O)c2cc3ccc4cccnc4c3[nH]2)C1 (stereo unspecified),-5.2,.,2.24µM*,?
SMILES,IP6K1 inhibitor,GPT2 inh,SNCA expr inh,SNCA viab count
CNC(=O)C1CCN(c2nc3ccccc3nc2C(F)(F)F)CC1,-19.8,.,14.8%,-1.7%
O=C(CCc1ccccc1)N(Cc1cccnc1)c1nc2ccc(F)cc2s1,-14.6,.,7.7%,-2.7%
CC(C)C[C@H](NC(=O)[C@@H](NC(=O)c1cccc(-c2ccccc2)n1)[C@@H](C)O)B(O)O,15.0,i,0.0607µM*,0.0474µM*!
Cc1ccc(NC(=O)C2(c3ccc4c(c3)OC(F)(F)O4)CC2)nc1-c1cccc(C(=O)O)c1,-4.2,i,0.0764µM*,?
CC1=C(CO)C(=O)O[C@@H]([C@@H](C)[C@H]2CC[C@H]3[C@@H]4C[C@H]5O[C@]56[C@@H](O)C=CC(=O)[C@]6(C)[C@H]4CC[C@]23C)C1,-7.5,1.6%[27.3 µM],.,10.3µM*
CC(C)(C)Nc1nc2cc(Cl)c(Cl)cc2nc1S(C)(=O)=O,-22.3,i,.,15µM*
CC(C)C[C@H](NC(=O)[C@H](Cc1ccccc1)NC(=O)c1cnccn1)B(O)O,12.5,i,0.0482µM*,?
CCn1c2c(c(=O)n3ncc(C(=O)Nc4cc(Cl)ccc4OC)c13)CN(Cc1ccc(OC)cc1)CC2,-13.9,.,?,-7.9%
Cc1nn2c(c1-c1ccnn1C(C)C)N(Cc1ccc(O)cc1)CCC2,21.0,i,6.4%[87.6 µM],5.5%[87.6 µM]
O=C(c1ccc(-c2ncc3cnc(-c4cccc(F)c4)cn23)cc1)N1CCc2cccnc21,-17.4,0.6%[88.5 µM],28.2µM*,25.1µM*
Cc1nn2c(c1-c1ccccc1-c1ccccc1)N(Cc1ccccc1)CCC2,-2.0,0.4%[88.5 µM],?,?
Cc1ccc(-c2cn3c(n2)sc2cc(C(=O)NCCCN4CCCCC4)ccc23)cc1,-9.4,.,?,25.1µM*
Cc1nn2c(c1-c1ccccc1Oc1ccccc1)N(Cc1ccc(C(=O)O)s1)CCC2,7.6,i,12.6µM*,?
COc1cccc(-c2nccc3c(=O)cc(N(C)C)oc23)c1,-12.2,0.4%[88.5 µM],-3.3%[87.6 µM],-0.2%[87.6 µM]
CC(C)C[C@H](NC(=O)CNC(=O)OCc1ccccc1)C(=O)N[C@@H](Cc1ccccc1)C(=O)CCl,14.7,-0.3%,.,23.8µM*
O=C(NCc1ccc(F)cc1F)C1CCCCN1Cc1ccc(-c2ccsc2)cc1 (stereo unspecified),3.7,-10.4%,-16.6%,-5.2%
COc1cccc2c1C(=O)c1c(O)c3c(c(O)c1C2=O)C[C@@](O)(C(C)=O)C[C@H]3O[C@H]1C[C@H](N)[C@H](O)[C@H](C)O1,.,i,0.241µM*,?
O=C1CCC2(C(=O)NCc3ccc4c(c3)OCO4)CCC=C2N1C1CCCC1 (stereo unspecified),18.7,4.4%,3.4%,?
C/C=C(/C)C(=O)O[C@H]1[C@H](OC(=O)/C(C)=C\C)[C@@]23C(CC1(C)C)[C@]1(CCC4[C@@]5(C)CC[C@H](O[C@@H]6O[C@H](C(=O)O)[C@@H](O)[C@H](O[C@@H]7O[C@H](CO)[C@H](O)[C@H](O)[C@H]7O[C@@H]7O[C@@H](C)[C@H](O)[C@@H](O)[C@H]7O[C@@H]7OC[C@@H](O)[C@H](O)[C@H]7O)[C@H]6O[C@@H]6O[C@H](CO)[C@H](O)[C@H](O)[C@H]6O)C(C)(C)C5CC[C@@]4(C)[C@]1(C)C[C@H]2O)O[C@H]3O (stereo partly specified),14.7,i[11.5 µM],.,3.57µM*
c1coc(-c2nc3ccncc3[nH]2)c1,23.0,31.6µM*!,16.4%[87.6 µM],-8.4%[87.6 µM]
O=C(c1ccc(Cl)cc1)N(Cc1ccco1)Cc1ccco1,8.6,.,12.7%,0.4%
CCN(CC)CCOc1ccc(Nc2ncc3cc(-c4c(Cl)cccc4Cl)c(=O)n(C)c3n2)cc1,.,?,3.04µM*,?
Cc1nn2c(c1-c1ccccc1-c1ccccc1)N(CCC(C)C)CCC2,-9.0,-14.5%[88.5 µM],1.12µM*,?
O=S(=O)(c1ccccc1)N1CCN(c2ccc3nnc(-c4ccccc4)n3n2)CC1,3.5,.,.,.
Cc1oc(-c2ccccc2Cl)nc1CS(=O)CC(=O)N1CCN(c2cccc(C(F)(F)F)c2)CC1 (stereo unspecified),11.2,.,12.6µM*,?
CC1=C[C@@H](CNC(=O)C2CCCCC2)[C@H](C(C)C)C[C@H]1CC(=O)N1CCN(c2ccccn2)CC1,16.1,-4.7%,?,28.2µM*
CCNc1cc(N2CCC(CCC(=O)Nc3cccc(OC)c3)CC2)ncn1,10.2,3.3%,7.94µM*,0.4%
C[C@H](C(=O)N1CCOCC1)C1CC[C@@]2(C)Cc3sc(CS(=O)(=O)C(C)(C)C)nc3[C@@H](C)[C@@H]2[C@H]1O (stereo partly specified),0.3,?,55.0%,3.7%
